# Measurements as given in PubChem BioAssay (Tox21).
# Unmarked numbers belong to inactive results. Results filed as inconclusive are left out. Entries that show only a call come without a potency. Activity calls are given as the source filed them. Unless noted, calls follow the shape of the dose curve; as a rule, active = well fitted curve in the direction sought with a large enough effect in the repeat runs; inconclusive = weak or mixed curves; inactive = no such curve, though single readings can be large; an effect the other way counts as inactive or inconclusive.
# Assays:
# [1] = qHTS assay to identify small molecule agonists of H2AX - cell viability counter screen (AID 1224847; calls by dose curve; also: nearly all actives have a fitted effect of over 30% in size; also: potency is read from the fitted curve at half-maximal effect)
# Method in brief: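 Counter-screen for viability: CellTiter-Glo ATP luminescence read after 3 h compound treatment (15-point titration, 0.76% DMSO final) of CHO-K1 cells at 37C, with 30 min room-temperature reagent incubation.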
# [2] = qHTS assay to identify small molecule antagonists of the estrogen related receptor (ERR) signaling pathway from Tox21 library (AID 1224848); also: nearly all actives have a fitted effect of over 50% in size; also: potency is read from the fitted curve at half-maximal effect
# Method in brief: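 Tox21 10K compounds in DMSO tested for ERR pathway antagonism in NTP's ERR cell line; 18 h, 37 C exposure; ONE-Glo luminescence.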
# [3] = qHTS assay to identify small molecule agonists of the estrogen related receptor (ERR) signaling pathway from Tox21 library (AID 1224849; calls by dose curve; also: nearly all actives have a fitted effect of over 15% in size); conditions: ERR reporter cell line, ONE-Glo luciferase, 18 h; at 92.4 µM (top of the series) unless noted
# Method in brief: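 Quantitative HTS in agonist format: NTP ERR cell line, compounds transferred in DMSO after 6 h plating, 18 h incubation at 37 C, ONE-Glo luminescence endpoint.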
# [4] = A CellTox Green Cytotoxicity Assay to monitor cytotoxicity in HEK293 cells - 0 hour (AID 1224869); also: nearly all actives have a fitted effect of over 50% in size
# Method in brief: (§1)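 Dead-cell fluorescence measured kinetically: asymmetric cyanine dye, HEK293, 600 cells/well, 5 h settle, 23 nL cpd/DMSO, 37 C, reads 0–40 h every 8 h.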
# [5] = qHTS RealTime-Glo MT Cell Viability Assay in HepG2 cells - 40 hour (AID 1224870); also: nearly all actives have a fitted effect of over 50% in size; also: potency is read from the fitted curve at half-maximal effect
# Method in brief: (§2)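 HepG2 cells mixed with RealTime-Glo MT reagents (NanoLuc plus cell-permeant prosubstrate) were seeded at 600 cells/well, incubated 5 h at 37 C/5% CO2, then pinned with compounds in DMSO; nonlytic luminescence tracked viability during 40 h treatment.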
# [6] = A CellTox Green Cytotoxicity Assay to monitor cytotoxicity in HEK293 cells - 40 hour (AID 1224871); also: nearly all actives have a fitted effect of over 45% in size; also: potency is read from the fitted curve at half-maximal effect
# Method in brief: as §1
# [7] = qHTS RealTime-Glo MT Cell Viability Assay in HEK293 cells - 16 hour (AID 1224872); also: nearly all actives have a fitted effect of over 50% in size; also: potency is read from the fitted curve at half-maximal effect
# Method in brief: (§3)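 Viability tracked continuously by luminescence as live cells reduce a prosubstrate for NanoLuc; HEK293 cells preincubated 5 h, compound-treated at 37 C, and read at 0, 8, 16, 24, 32 and 40 h.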
# [8] = A CellTox Green Cytotoxicity Assay to monitor cytotoxicity in HEK293 cells - 24 hour (AID 1224875); also: nearly all actives have a fitted effect of over 45% in size; also: potency is read from the fitted curve at half-maximal effect
# Method in brief: as §1
# [9] = A CellTox Green Cytotoxicity Assay to monitor cytotoxicity in HepG2 cells - 16 hour (AID 1224876); also: nearly all actives have a fitted effect of over 45% in size; also: potency is read from the fitted curve at half-maximal effect
# Method in brief: (§4)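 First, HepG2 cells (600/well) mixed with reagent were plated; second, after 5 h at 37 C they received compounds via pintool; third, fluorescence was measured at 0 h through 40 h at 8 h intervals.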
# [10] = qHTS RealTime-Glo MT Cell Viability Assay in HEK293 cells - 0 hour (AID 1224880); also: top concentration of the series differs between compounds; nearly all actives have a fitted effect of over 45% in size
# Method in brief: (§5)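 600 HEK293 cells per well, dispensed already mixed with RealTime-Glo MT reagents. Compound dosing came 5 h later. The same wells were read for luminescence at 0, 8, 16, 24, 32 and 40 h of exposure at 37 C.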
# [11] = A CellTox Green Cytotoxicity Assay to monitor cytotoxicity in HEK293 cells - 32 hour (AID 1224881); also: nearly all actives have a fitted effect of over 40% in size; also: potency is read from the fitted curve at half-maximal effect
# Method in brief: as §1
# [12] = qHTS RealTime-Glo MT Cell Viability Assay in HepG2 cells - 24 hour (AID 1224867); also: nearly all actives have a fitted effect of over 50% in size; also: potency is read from the fitted curve at half-maximal effect
# Method in brief: (§6)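 Viability was tracked continuously by NanoLuc luminescence from prosubstrate reduced by living HepG2 cells, at successive time points over 40 h of compound exposure. Cells with reagent were preincubated 5 h at 37 °C before compound addition.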
# [13] = qHTS RealTime-Glo MT Cell Viability Assay in HepG2 cells - 8 hour (AID 1224873); also: nearly all actives have a fitted effect of over 55% in size; also: potency is read from the fitted curve at half-maximal effect
# Method in brief: as §2
# [14] = qHTS RealTime-Glo MT Cell Viability Assay in HEK293 cells - 40 hour (AID 1224874); conditions: RealTime-Glo luminescence; max response: hits give low values; also: nearly all actives have a fitted effect of over 50% in size; also: potency is read from the fitted curve at half-maximal effect
# Method in brief: as §5
# [15] = qHTS RealTime-Glo MT Cell Viability Assay in HepG2 cells - 32 hour (AID 1224877); also: nearly all actives have a fitted effect of over 55% in size
# Method in brief: as §6
# [16] = A CellTox Green Cytotoxicity Assay to monitor cytotoxicity in HepG2 cells - 0 hour (AID 1224882); also: nearly all actives have a fitted effect of over 35% in size
# Method in brief: as §4
# [17] = A CellTox Green Cytotoxicity Assay to monitor cytotoxicity in HepG2 cells - 24 hour (AID 1224878); also: nearly all actives have a fitted effect of over 45% in size; also: potency is read from the fitted curve at half-maximal effect
# Method in brief: as §4
# [18] = A CellTox Green Cytotoxicity Assay to monitor cytotoxicity in HepG2 cells - 40 hour (AID 1224879); also: nearly all actives have a fitted effect of over 40% in size; also: potency is read from the fitted curve at half-maximal effect
# Method in brief: as §4
# [19] = A CellTox Green Cytotoxicity Assay to monitor cytotoxicity in HepG2 cells - 32 hour (AID 1224883); also: nearly all actives have a fitted effect of over 50% in size; also: potency is read from the fitted curve at half-maximal effect
# Method in brief: as §4
# [20] = qHTS RealTime-Glo MT Cell Viability Assay in HEK293 cells - 32 hour (AID 1224868); also: nearly all actives have a fitted effect of over 50% in size; also: potency is read from the fitted curve at half-maximal effect
# Method in brief: as §3
structure (smiles),measurement,setting,value
C=C1C(CCl)(CCl)C2(Cl)C(Cl)C(Cl)C1(Cl)C2(Cl)Cl (stereo unspecified),Potency,[1],99.6 µM (active)
same,Potency,[2],60.4 µM (active)
same,"activity change, positive = activation",[3],-73.9%
same,Potency,[4],inactive
same,Potency,[5],inactive
same,Potency,[6],48.4 µM (active)
same,Potency,[7],48.4 µM (active)
same,Potency,[8],54.3 µM (active)
same,Potency,[9],inactive
same,Potency,[10],inactive
same,Potency,[11],48.4 µM (active)
O=S(=O)(c1ccc(OCc2ccccc2)cc1)c1ccccc1O,Potency,[1],45 µM (active)
same,Potency,[2],19.3 µM (active)
same,"activity change, positive = activation",[3],-29%
same,Potency,[12],inactive
same,Potency,[4],inactive
same,Potency,[5],inactive
same,Potency,[13],inactive
same,Potency,[14],19.5 µM (active)
same,Potency,[8],inactive
same,Potency,[15],inactive
same,Potency,[10],inactive
same,Potency,[11],inactive
same,Potency,[16],inactive
CCc1cccc(CC)c1,Potency,[1],inactive
same,Potency,[2],inactive
same,"activity change, positive = activation",[3],-2.59%
same,Potency,[12],inactive
same,Potency,[4],inactive
same,Potency,[5],inactive
same,Potency,[6],inactive
same,Potency,[7],inactive
same,Potency,[13],inactive
same,max response,[14],23.9%
same,Potency,[8],inactive
same,Potency,[9],inactive
same,Potency,[17],inactive
same,Potency,[18],inactive
same,Potency,[10],inactive
same,Potency,[11],inactive
same,Potency,[16],inactive
same,Potency,[19],inactive
O=C(CCCCCCCCc1cccnc1)N1CCC(C=C(c2ccccc2)c2ccccc2)CC1,Potency,[1],50.5 µM (active)
same,Potency,[2],21.7 µM (active)
same,"activity change, positive = activation",[3],-69.2%
same,Potency,[20],21.9 µM (active)
same,Potency,[4],inactive
same,Potency,[7],21.9 µM (active)
same,Potency,[13],49 µM (active)
same,Potency,[14],21.9 µM (active)
same,Potency,[8],inactive
same,Potency,[9],inactive
same,Potency,[17],inactive
same,Potency,[10],inactive
same,Potency,[11],inactive
same,Potency,[16],inactive
same,Potency,[19],inactive
C1CCSC1,Potency,[1],inactive
same,Potency,[2],inactive
same,"activity change, positive = activation",[3],0.687%
same,Potency,[12],inactive
same,Potency,[4],inactive
same,Potency,[5],inactive
same,Potency,[6],inactive
same,Potency,[13],inactive
same,Potency,[8],inactive
same,Potency,[9],inactive
same,Potency,[15],inactive
same,Potency,[17],inactive
same,Potency,[18],inactive
same,Potency,[10],inactive
same,Potency,[11],inactive
same,Potency,[16],inactive
same,Potency,[19],inactive
O=C(Nc1ccccc1)c1cc(Cl)ccc1O,Potency,[1],25.3 µM (active)
same,"activity change, positive = activation",[3],-16.2%
same,Potency,[4],inactive
same,Potency,[5],49 µM (active)
same,Potency,[13],inactive
same,Potency,[14],21.9 µM (active)
same,Potency,[8],inactive
same,Potency,[9],inactive
same,Potency,[18],49 µM (active)
same,Potency,[10],inactive
same,Potency,[11],inactive
same,Potency,[19],49 µM (active)
CCCCCc1ccc(O)cc1,Potency,[1],89.8 µM (active)
same,Potency,[2],inactive
same,"activity change, positive = activation",[3],1.58%
same,Potency,[12],inactive
same,Potency,[4],inactive
same,Potency,[5],inactive
same,Potency,[6],34.7 µM (active)
same,Potency,[13],inactive
same,Potency,[8],38.9 µM (active)
same,Potency,[9],49 µM (active)
same,Potency,[15],inactive
same,Potency,[18],43.6 µM (active)
same,Potency,[10],inactive
same,Potency,[11],34.7 µM (active)
same,Potency,[16],inactive
same,Potency,[19],49 µM (active)
CCC1(C)C(=O)N(Cl)C(=O)N1Cl (stereo unspecified),Potency,[1],inactive
same,Potency,[2],inactive
same,"activity change, positive = activation",[3],-3.41%
same,Potency,[12],inactive
same,Potency,[4],inactive
same,Potency,[5],inactive
same,Potency,[6],inactive
same,Potency,[13],inactive
same,max response,[14],2.78%
same,Potency,[8],inactive
same,Potency,[9],inactive
same,Potency,[15],inactive
same,Potency,[17],inactive
same,Potency,[18],inactive
same,Potency,[10],inactive
same,Potency,[11],inactive
same,Potency,[16],inactive
same,Potency,[19],inactive
CCOC(=O)C1=NN(c2ccc(Cl)cc2Cl)C(C)(C(=O)OCC)C1 (stereo unspecified),Potency,[1],113 µM (active)
same,Potency,[2],48.6 µM (active)
same,"activity change, positive = activation",[3],-36.6%
same,Potency,[12],inactive
same,Potency,[4],inactive
same,Potency,[5],inactive
same,Potency,[6],inactive
same,Potency,[13],inactive
same,Potency,[8],inactive
same,Potency,[9],inactive
same,Potency,[15],inactive
same,Potency,[17],inactive
same,Potency,[18],inactive
same,Potency,[10],inactive
same,Potency,[11],inactive
same,Potency,[19],inactive
CCC(C)(C)c1ccc(CC(C)CN2C[C@@H](C)O[C@@H](C)C2)cc1 (stereo partly specified),Potency,[1],55.2 µM (active)
same,"activity change, positive = activation",[3],-22.5% [at 42.5 µM]
same,Potency,[12],inactive
same,Potency,[20],inactive
same,Potency,[4],inactive
same,Potency,[5],inactive
same,Potency,[6],23.9 µM (active)
same,Potency,[13],inactive
same,max response,[14],-25.5%
same,Potency,[8],23.9 µM (active)
same,Potency,[15],inactive
same,Potency,[17],21.3 µM (active)
same,Potency,[18],23.9 µM (active)
same,Potency,[10],inactive
same,Potency,[11],23.9 µM (active)
same,Potency,[16],inactive
same,Potency,[19],21.3 µM (active)
CC(C)(C)c1cc(CCC(=O)OCCSCCOC(=O)CCc2cc(C(C)(C)C)c(O)c(C(C)(C)C)c2)cc(C(C)(C)C)c1O,Potency,[1],inactive
same,Potency,[2],inactive
same,"activity change, positive = activation",[3],-3.83% [at 42.5 µM]
same,Potency,[12],inactive
same,Potency,[4],inactive
same,Potency,[7],inactive
same,max response,[14],2.76%
same,Potency,[8],inactive
same,Potency,[9],inactive
same,Potency,[17],inactive
same,Potency,[18],inactive
same,Potency,[10],inactive
same,Potency,[11],inactive
same,Potency,[16],inactive
same,Potency,[19],inactive
O[Si](c1ccccc1)(c1ccccc1)c1ccccc1,Potency,[1],101 µM (active)
same,"activity change, positive = activation",[3],-39.7%
same,Potency,[12],inactive
same,Potency,[20],38.9 µM (active)
same,Potency,[4],inactive
same,Potency,[5],inactive
same,Potency,[6],inactive
same,Potency,[13],inactive
same,Potency,[14],38.9 µM (active)
same,Potency,[8],inactive
same,Potency,[9],inactive
same,Potency,[15],inactive
same,Potency,[18],inactive
same,Potency,[10],inactive
same,Potency,[11],inactive
same,Potency,[16],inactive
same,Potency,[19],inactive
CCCCCN=C(N)N/N=C/c1c[nH]c2ccc(OC)cc12,Potency,[1],49.2 µM (active)
same,Potency,[2],15 µM (active)
same,"activity change, positive = activation",[3],-70.2% [at 42.5 µM]
same,Potency,[12],6.01 µM (active)
same,Potency,[4],inactive
same,Potency,[5],5.35 µM (active)
same,Potency,[7],4.77 µM (active)
same,Potency,[13],10.7 µM (active)
same,Potency,[14],4.25 µM (active)
same,Potency,[8],6.74 µM (active)
same,Potency,[9],6.74 µM (active)
same,Potency,[17],5.35 µM (active)
same,Potency,[18],5.35 µM (active)
same,Potency,[11],6.01 µM (active)
same,Potency,[16],inactive
same,Potency,[19],6.01 µM (active)
